Several values for one entry are separate records, joined by “and”; a condition that tells them apart may be missing. Equal values may be shown once. Where a name gives a salt, the structure may show the parent alone. ± gives the standard deviation.
System: THP-1
Assay: THP-1 cell loss relative to DMSO control; higher = more host cell loss (toxicity); extreme values may be limits of the assay
Conditions: 10 µM; 4 days; infection: M. tuberculosis H37Rv
Method: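 OICR kinase inhibitor library screened in duplicate at 10 uM against M. tuberculosis-infected THP-1 macrophages, 4 days at 37 C. THP-1 cell loss (cytotoxicity or loss of adherence) was quantified from Hoechst-stained nuclei counts by high-content imaging and normalised to the 1% DMSO control; 100 = complete loss of host cells.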

SMILES | THP-1 cell loss
C#Cc1cccc(Nc2ncnc3cc(OCCOC)c(OCCOC)cc23)c1 [Erlotinib HCl] | 5.26 ± 7.4%
Cc1cc(Nc2nc(N[C@@H](C)c3ncc(F)cn3)ncc2Cl)[nH]n1 | 4.08 ± 4.6%
Cc1ccccc1-n1c(Cn2nc(-c3cccc(O)c3)c3c(N)ncnc32)nc2cccc(C)c2c1=O | 43.9 ± 23%
CNc1nccc(-c2cccnc2Oc2cc(C(=O)Nc3cccc(C(F)(F)F)c3)ccc2C)n1 | 100%
COc1cc(OC)c(C=C2C(=O)Nc3ccccc32)c(OC)c1 | 45.3 ± 6.7%
Cc1ccc2c(=O)c3ccccc3n(CCCN)c2c1C | 100%
Fc1ccc(-c2nc3n(c2-c2ccncc2)CCS3)cc1 | 7.21% and 5.2%
C=CC(=O)Nc1cc2c(Nc3ccc(F)c(Cl)c3)ncnc2cc1OCCCN1CCOCC1 | 100%
O=Nc1c(-c2c(O)[nH]c3cc(Br)ccc23)[nH]c2ccccc12 [6-bromoindirubin-3'-oxime] | 100%
N#CCc1ccc(Nc2nc(Nc3cc(C4CCC4)[nH]n3)c3ccccc3n2)cc1 | 100%
c1cc(OCCN2CCCCC2)cc(-c2n[nH]c3ccc(-c4nnc[nH]4)cc23)c1 | 3.37 ± 4.8%
CO[C@@H]1[C@H](N(C)C(=O)c2ccccc2)C[C@H]2O[C@]1(C)n1c3ccccc3c3c4c(c5c6ccccc6n2c5c31)C(=O)NC4 | 30.8 ± 4.7%
O=C(Nc1cccc(Cl)c1)Nc1ncc(CCNc2ncnc3ccsc23)s1 | 80.2 ± 4.3%
Cc1cc(C(=O)NOCCO)c(Nc2ccc(I)cc2F)n(C)c1=O | 100%
c1cc(-c2cnn3cc(-c4ccc(OCCN5CCCCC5)cc4)cnc23)ccn1 [Dorsomorphin dihydrochloride] | 100%

— the supplement of paper PMC7530171
